# Measurements as given in PMC5540273 (PLoS ONE, 2017).
# Tested on: CSNK1D
# Settings: concentration: 1 μM, replicates: in singlicate; n = 1
# 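Further: KINOMEscan kinase panel screen.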
row,Structure (SMILES),%Inh [%]
1,CCCC(=O)Nc1n[nH]c2ncc(-c3cccc4ccccc34)cc12 [SB-642057],37
2,Nc1nc(N)c2nc(-c3ccccc3)[nH]c2n1 [SKF-12778],26
3,Cl.c1ccc(Cn2cnc3cc(Nc4ncnc5ccccc45)ccc32)cc1 [GW272142],16
4,COc1cccc(-n2cnc3c(N)ncnc32)c1 [SKF-97416],12
5,COC(=O)c1c(-c2ccccc2)c2cc(Br)ccc2c(=O)n1Cc1ccc(S(C)(=O)=O)cc1,9
6,COc1cccc(C2=C(Nc3cccc(C(=O)O)c3)C(=O)NC2=O)c1 [SB-390770],0
7,O=C1NC(=O)C(c2ccccc2)=C1Nc1cccc(O)c1 [SB-390534],0
8,O=c1cc(N2CCOCC2)nc2n(Cc3ccc(F)c(Cl)c3)ccn12 [GSK2297099],9
9,Cc1nnc(-c2ccc3ncn(-c4ccc(S(C)=O)cc4)c3c2)o1 (centres unmarked),9
10,CCc1nc(-c2cccc(C)c2)c(-c2ccncc2)s1,68
11,CCn1c(-c2ccoc2)nc2cnccc21 [SB-733887],12
12,COc1cc2ncn(-c3cc(OCc4ccc(S(C)(=O)=O)cc4)c(C(N)=O)s3)c2cc1OC [GW869979],0
13,COc1ccc(-c2coc3ccc(-c4nnc(SCc5cccc(C#N)c5)o4)cc23)cc1,0
14,Fc1cccc(CSc2nnc(-c3ccc4c(c3)CCO4)o2)c1,0
15,Cc1ccc(Oc2ccc(Nc3ncnc4cc[nH]c34)cc2C)cn1,0
16,COc1ccc(-n2cnc3c(N)ncnc32)cc1 [SKF-97236],42
17,COc1cc(Nc2nccc(N3CCC(NC(=O)C(C)c4ccc(Cl)cc4)C3)n2)cc(OC)c1OC (centres unmarked) [GSK1379757],0
18,Cc1nn2c(=O)cc(N3CCOCC3)nc2n1Cc1cccc(Cl)c1Cl [GSK2342769],4
19,COc1ccc(-c2cc3c(C)nc(N)nc3n([C@H]3CC[C@H](O)CC3)c2=O)cn1,0

row,Structure (SMILES),%Inh [%]
1,COc1cc2ncn(-c3cc(OCc4ccncc4)c(C(N)=O)s3)c2cc1OC [GSK336313],8
2,COc1cc(Nc2nccc(N3CCC(NC(=O)C4COc5ccccc5O4)C3)n2)cc(OC)c1OC (centres unmarked) [GSK1379761],0
3,Nc1ncnc2c1ncn2-c1cccc(F)c1 [SKF-97560],26
4,CCC(=O)c1c(-c2ccccc2)c2cc(Cl)ccc2c(=O)n1Cc1cc(C(=O)NC2CC2)n(C)n1,0
5,Nc1n[nH]c2ncc(-c3ccccc3)cc12 [SB-517081],30
6,Cc1nc(N(C)[C@H]2CN(C(=O)CC#N)CC[C@H]2C)c2cc[nH]c2n1,0
7,CC(C)(C)c1ccc(C(=O)Nc2cn3cc(-c4ccccc4)ccc3n2)cc1,0
8,FC(F)(F)c1ccc(-c2ncn(CCCN3CCOCC3)c2-c2ccncc2)cc1 [SB-217780],0
9,O=C(Nc1n[nH]c2nc(-c3ccccc3)c(Cl)cc12)C1CC1 [SB-734909],0
10,COc1ccc(-c2cc3c(C)nc(N)nc3n([C@H]3CC[C@H](OCCO)CC3)c2=O)cn1,1
11,Cc1ccc(-c2ccc3c(ccc4sc5c(c43)NC[C@@H](C)N=C5N(C)C)n2)cn1,0
12,Nc1n[nH]c2nnc(-c3ccccc3)c(-c3ccccc3)c12 [GW554060],0
13,CCC(=O)c1c(-c2ccccc2)c2cc(Cl)ccc2c(=O)n1Cc1ccc(C(=O)O)cc1,0
14,CCS(=O)(=O)c1ccc(OC)c(Nc2ncc(-c3ccc(F)cc3)o2)c1.Cl [GW591947],18
15,CCS(=O)c1ccc(-c2coc3ccc(-c4nnc(C)o4)cc23)cc1 (centres unmarked),0
16,O=C(NCc1cccs1)c1cc(C(=O)c2c(Cl)cccc2Cl)c[nH]1 [GW823670],0
17,COc1cccc(C2=C(N(C)c3ccccc3)C(=O)NC2=O)c1 [SB-334865],15
18,OCCCNc1nccc(-c2c(-c3cccc(C(F)(F)F)c3)nn3cc(C(F)(F)F)ccc23)n1 [GW630813],36

# Tested on: CSNK1E
# Settings: concentration: 1 μM, replicates: in singlicate; n = 1
row,Structure (SMILES),%Inh [%]
1,CCCC(=O)Nc1n[nH]c2ncc(-c3cccc4ccccc34)cc12 [SB-642057],19
2,Nc1nc(N)c2nc(-c3ccccc3)[nH]c2n1 [SKF-12778],25
3,Cl.c1ccc(Cn2cnc3cc(Nc4ncnc5ccccc45)ccc32)cc1 [GW272142],42
4,COc1cccc(-n2cnc3c(N)ncnc32)c1 [SKF-97416],0
5,COC(=O)c1c(-c2ccccc2)c2cc(Br)ccc2c(=O)n1Cc1ccc(S(C)(=O)=O)cc1,0
6,COc1cccc(C2=C(Nc3cccc(C(=O)O)c3)C(=O)NC2=O)c1 [SB-390770],2
7,O=C1NC(=O)C(c2ccccc2)=C1Nc1cccc(O)c1 [SB-390534],16
8,O=c1cc(N2CCOCC2)nc2n(Cc3ccc(F)c(Cl)c3)ccn12 [GSK2297099],52
9,Cc1nnc(-c2ccc3ncn(-c4ccc(S(C)=O)cc4)c3c2)o1 (centres unmarked),8
10,CCc1nc(-c2cccc(C)c2)c(-c2ccncc2)s1,70
11,CCn1c(-c2ccoc2)nc2cnccc21 [SB-733887],3
12,COc1cc2ncn(-c3cc(OCc4ccc(S(C)(=O)=O)cc4)c(C(N)=O)s3)c2cc1OC [GW869979],13
13,COc1ccc(-c2coc3ccc(-c4nnc(SCc5cccc(C#N)c5)o4)cc23)cc1,5
14,Fc1cccc(CSc2nnc(-c3ccc4c(c3)CCO4)o2)c1,0
15,Cc1ccc(Oc2ccc(Nc3ncnc4cc[nH]c34)cc2C)cn1,0
16,COc1ccc(-n2cnc3c(N)ncnc32)cc1 [SKF-97236],34
17,COc1cc(Nc2nccc(N3CCC(NC(=O)C(C)c4ccc(Cl)cc4)C3)n2)cc(OC)c1OC (centres unmarked) [GSK1379757],18
18,Cc1nn2c(=O)cc(N3CCOCC3)nc2n1Cc1cccc(Cl)c1Cl [GSK2342769],22
19,COc1ccc(-c2cc3c(C)nc(N)nc3n([C@H]3CC[C@H](O)CC3)c2=O)cn1,0

row,Structure (SMILES),%Inh [%]
1,COc1cc2ncn(-c3cc(OCc4ccncc4)c(C(N)=O)s3)c2cc1OC [GSK336313],29
2,COc1cc(Nc2nccc(N3CCC(NC(=O)C4COc5ccccc5O4)C3)n2)cc(OC)c1OC (centres unmarked) [GSK1379761],0
3,Nc1ncnc2c1ncn2-c1cccc(F)c1 [SKF-97560],0
4,CCC(=O)c1c(-c2ccccc2)c2cc(Cl)ccc2c(=O)n1Cc1cc(C(=O)NC2CC2)n(C)n1,0
5,Nc1n[nH]c2ncc(-c3ccccc3)cc12 [SB-517081],15
6,Cc1nc(N(C)[C@H]2CN(C(=O)CC#N)CC[C@H]2C)c2cc[nH]c2n1,0
7,CC(C)(C)c1ccc(C(=O)Nc2cn3cc(-c4ccccc4)ccc3n2)cc1,28
8,FC(F)(F)c1ccc(-c2ncn(CCCN3CCOCC3)c2-c2ccncc2)cc1 [SB-217780],0
9,O=C(Nc1n[nH]c2nc(-c3ccccc3)c(Cl)cc12)C1CC1 [SB-734909],11
10,COc1ccc(-c2cc3c(C)nc(N)nc3n([C@H]3CC[C@H](OCCO)CC3)c2=O)cn1,4
11,Cc1ccc(-c2ccc3c(ccc4sc5c(c43)NC[C@@H](C)N=C5N(C)C)n2)cn1,0
12,Nc1n[nH]c2nnc(-c3ccccc3)c(-c3ccccc3)c12 [GW554060],7
13,CCC(=O)c1c(-c2ccccc2)c2cc(Cl)ccc2c(=O)n1Cc1ccc(C(=O)O)cc1,0
14,CCS(=O)(=O)c1ccc(OC)c(Nc2ncc(-c3ccc(F)cc3)o2)c1.Cl [GW591947],40
15,CCS(=O)c1ccc(-c2coc3ccc(-c4nnc(C)o4)cc23)cc1 (centres unmarked),0
16,O=C(NCc1cccs1)c1cc(C(=O)c2c(Cl)cccc2Cl)c[nH]1 [GW823670],0
17,COc1cccc(C2=C(N(C)c3ccccc3)C(=O)NC2=O)c1 [SB-334865],2
18,OCCCNc1nccc(-c2c(-c3cccc(C(F)(F)F)c3)nn3cc(C(F)(F)F)ccc23)n1 [GW630813],54
